Pf Dd2 growth: inhibitors of Plasmodium falciparum Dd2 growth; AID 1347417; Potency, µM (titrated, usually from 28.9 µM), usual class: inhibitors; 120,000 tested, 4.3% active; P. falciparum Dd2 growth, SYBR Green, 72 h; active = well fitted inhibition curve with a large enough effect; also: nearly all actives have a fitted effect of over 65% in size
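Readout: SYBR Green fluorescence, 485 nm excitation, 535 nm emission, after ~16 h lysis at 37C. Before that, Dd2-infected red cells (2.5% hematocrit) grew 72 h with compound, 29 uM top final concentration.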
Large screens that a line does not name were inactive. Shown is part of a subset that was picked to be rich in hits.

COc1ccc2c(C)c(C(=O)N3CCCOC(Cn4cccn4)C3)oc2c1 (stereo not drawn)	none
COc1ccc(OC)c(NC(=O)c2oc3c(c2C)-c2nn(Cc4ccc(Cl)cc4)cc2CC3)c1	Pf Dd2 growth 10µM
O=C([C@@H]1C[C@H](Oc2ccccc2)CN1C(=O)c1ccsc1)N1CCOCC1	none
O=C(NC1CCN(c2ccc(F)cc2)C1=O)c1ccccc1Cl (stereo not drawn)	none
CCOC(=O)c1ccc(N2C(=O)c3n[nH]c(-c4ccco4)c3C2c2cccc(F)c2)cc1 (stereo not drawn)	Pf Dd2 growth 10µM
CC(=O)N1CCc2c(sc3c2c(=O)n(Cc2ccccc2)c(=O)n3Cc2ccccc2F)C1	none
COc1ccc2[nH]c(CN3CCC(CCC(=O)NCc4ccc(F)cc4)CC3)c(C)c2c1	none
CC(C)CN1C(=O)c2ccccc2C(C(=O)NC(C)C)C12CCCCC2 (stereo not drawn)	none
COc1ccc(C(=O)N2CCCC2c2nc(CCOCC3CC3)no2)cc1 (stereo not drawn)	none
CCOc1ccc(-c2nnc(Nc3ccc(S(N)(=O)=O)cc3)c3ccccc23)cc1	none
CCN(CC)c1ccc(-n2nc3cc(C)c(NC(=O)c4ccccc4F)cc3n2)cc1	Pf Dd2 growth 1.41µM
CC(C)(Oc1nn(CC2CCOCC2)c2ccccc12)C(=O)NC1CCOCC1	none
COCC(=O)N(C1CCOCC1)C1CCN(C(=O)Cc2ccc(C)cc2)CC1	none
CCOC(=O)C1(Cc2ccccc2C)CCCN(Cc2nccn2CC)C1 (stereo not drawn)	Pf Dd2 growth 10µM
CCN(CC)C(=O)C[C@@H]1c2nc(NC(=O)C3CCC3)sc2C[C@@H]2[C@](C)(CO)[C@H](O)CC[C@]21C	Pf Dd2 growth 7.1µM
CN(C)C(=O)c1c[nH]c2cccnc12	none
O=C(NCCN1CCOCC1)[C@H]1C[C@@H](O)[C@H](O)[C@@H]2N=C(Nc3ccc(-n4cccn4)cc3)S[C@@H]21	none
CCOCCc1nc(C2CCOC2)nn1C1CCCCC1 (stereo not drawn)	none
C[C@@H](NC(=O)C1=C[C@@H](NS(=O)(=O)c2cccs2)[C@@H](O)[C@H](O)C1)C(N)=O	none
CC1=NS(=O)(=O)N(CCc2ccccc2)C=C1C(=O)O	none
CC(C)(C)c1nnc2n1C(C(=O)NCc1ccc(F)cc1)CC2 (stereo not drawn)	none
COc1cc2nc(Cl)nc(N3CC4CCC(C3)N4CC(F)(F)F)c2cc1OC	Pf Dd2 growth 5.01µM
Cc1cc(N2CCN(C)CC2)nc2ccc(NC(=O)Nc3cccc(Cl)c3)cc12	Pf Dd2 growth 1µM
CCN1CCN(CCCNC(=O)CCC[C@H]2NC[C@@H]3C[C@H]2CN(Cc2ccccc2)C3)CC1	none
C=CCNC(=O)C1COC2(CCCCC2)N1C(=O)c1cccc(F)c1 (stereo not drawn)	none
CC(=O)Nc1ccc(C2OC(=O)N(Cc3cccc(F)c3)C2C(=O)NCC2CCCO2)cc1 (stereo not drawn)	none
Cn1ccnc1CN1C[C@@H](F)[C@@H](OCc2nc3ccc(F)cc3[nH]2)C1	none
CN(C)c1ccc(CN2Cc3[nH]cnc3C[C@H]2C(=O)N2CCC(Cc3ccccc3)CC2)cc1	none
CN1C(=O)CS(=O)(=O)C12CCN(C(=O)Cc1ccc(Cl)cc1)CC2	none
COc1cc(CN2CCc3nc(N4CCN(c5ccccc5F)CC4)ncc3C2)ccc1OC(C)C	none
Cc1ccc(NC(=O)CN2C(=O)c3ccccc3Sc3ccc(C(=O)N4CCOCC4)cc32)cc1C	none
Cc1cc(N2CCCCC2)nc2ccc(NC(=O)CCC(=O)N3CCN(c4cccc(Cl)c4)CC3)cc12	Pf Dd2 growth 11µM
COc1ccc(C(=O)N[C@@H]2CCC[C@@H]2C(=O)N2CCN(c3cc(C)ccc3C)CC2)cc1	Pf Dd2 growth 5µM
CC(=O)Nc1ccc(CN2C(=O)OC3(CCN(C(=O)c4ccnn4C)CC3)C2(C)c2ccccc2)cc1 (stereo not drawn)	none
O=c1n(-c2ccc(F)cc2F)nc2n1CCN(Cc1ccccc1)C2	none
CC(C)NC(=O)N1CCCC1c1nc(CCOc2ccc(F)cc2)no1 (stereo not drawn)	none
Cc1nnnn1CCC(=O)NCC1CCN(c2cnn(C)c(=O)c2)C1 (stereo not drawn)	none
CC(=O)N[C@@H]1CN(C(=O)CCCS(N)(=O)=O)C[C@H]1c1ccc(C)cc1	none
COc1ccc(NC(=O)CCc2ccc3c(c2)CN(C(=O)NC(C)C)CCO3)cn1	none
O=C(c1cc(F)ccc1Br)N1CCC(n2c(=O)[nH]c3ccccc32)CC1	none
COc1ccc(CN2Cc3[nH]cnc3C[C@H]2C(=O)NCc2ccc(C#N)cc2)c2ccccc12	none
FC(F)(F)c1ccc(N2C3CCC2CN(Cc2ccc(-c4ccccc4)cc2)C3)cc1	none
CN1CCC(N[C@H]2[C@H](O)[C@H](O)C[C@@H]2c2ccc(N3CCOCC3)nc2)CC1	none
Cc1ccc(-n2nc(C)c([C@@H]3C=C[C@@H](N)C3)c2C)cc1Cl	none
CCc1noc(CN2CCC3(CC2)CN(CCc2ccccc2)C(=O)O3)n1	none
COc1cccc(CNC[C@H]2O[C@H](Cc3cc(-c4ccccc4)on3)CC[C@@H]2O)c1	Pf Dd2 growth 2.5µM
CC1(c2ccccc2)N(Cc2ccc(O)cc2)C(=O)OC12CCN(CC1CC1)CC2 (stereo not drawn)	none
CC(=O)N1CCC2(CC1)CN([S+](C)(=O)[O-])Cc1ccccc1O2	none
O=C(Cc1ccsc1)N1CCC2(CC1)CC(OCC1CC1)CCO2 (stereo not drawn)	none
